In assay [1] the target is Luciferin 4-monooxygenase (Photinus pyralis) (UniProt P08659). The assay can be described thus: Biochemical firefly luciferase enzyme assay for NPC (AID 624030).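 Note: purified P. pyralis luciferase at 10 nM with luciferin and ATP substrate; series mostly up to about 59 µM; nearly all actives have a fitted effect of over 70% in size.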 A digest of the protocol:
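Direct inhibition of firefly luciferase enzyme (10 nM final, 50 mM Tris Acetate) assessed by luminescence within 5 minutes. Percent activity scaled between DMSO and PTC124 positive control, with concentration-effect curves classified by fit quality and response.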

A short description of assay [2]: S16 Schwann cell viability assay (CellTiter-Glo assay) (AID 624031).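 Note: native untransfected S16 rat Schwann cells; cellular ATP luminescence as a viability measure; series mostly up to about 58 µM; nearly all actives have a fitted effect of over 70% in size.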 A digest of the protocol:
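Rat S16 Schwann cells without reporter constructs received compound or DMSO for 24 h at 37 °C under 5% CO2. Cellular ATP was then quantified by CellTiter-Glo luminescence, with vehicle wells defined as 0% activity and cell-free wells as reference.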

The nature of assay [3]: S16 Schwann cell PMP22 intronic element firefly luciferase assay (AID 624032). Note: series mostly up to about 58 µM; nearly all actives have a fitted effect of over 30% in size. The procedure, abridged: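 Luciferase reporter of PMP22 intronic-element expression in stably transfected S16 rat Schwann cells, read by ONE-Glo luminescence after 24 h compound exposure at 37 C. Activity scaled between DMSO (0%) and positive-control PTC124; concentration-effect curves quality-classified.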

Assay [4] is described as follows: S16 Schwann cell PMP22 intronic element beta-lactamase assay (AID 624044; calls by dose curve; note: nearly all actives have a fitted effect of over 15% in size). A digest of the protocol: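 Rat S16 Schwann cells with beta-Lac driven by a PMP22 intronic element, compound-treated 24 h at 37 °C. LiveBLAzer FRET B/G read: 460 nm normalized to potassium clavulanate vs DMSO; 535 nm FRET as viability; concentration-effect curves classified.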

Records with an inconclusive call do not appear. Calls of active or inactive are those of the source. Unless noted, calls come from the whole dose curve; as a rule, active = well fitted curve in the direction sought with a large enough effect; inconclusive = small, poorly fitted or top-dose-only effect, or another doubt; inactive = no such curve, though single readings can be large; an effect the other way counts as inactive or inconclusive.

Sequence of Luciferin 4-monooxygenase (Photinus pyralis) (P08659 whole entry, looked up): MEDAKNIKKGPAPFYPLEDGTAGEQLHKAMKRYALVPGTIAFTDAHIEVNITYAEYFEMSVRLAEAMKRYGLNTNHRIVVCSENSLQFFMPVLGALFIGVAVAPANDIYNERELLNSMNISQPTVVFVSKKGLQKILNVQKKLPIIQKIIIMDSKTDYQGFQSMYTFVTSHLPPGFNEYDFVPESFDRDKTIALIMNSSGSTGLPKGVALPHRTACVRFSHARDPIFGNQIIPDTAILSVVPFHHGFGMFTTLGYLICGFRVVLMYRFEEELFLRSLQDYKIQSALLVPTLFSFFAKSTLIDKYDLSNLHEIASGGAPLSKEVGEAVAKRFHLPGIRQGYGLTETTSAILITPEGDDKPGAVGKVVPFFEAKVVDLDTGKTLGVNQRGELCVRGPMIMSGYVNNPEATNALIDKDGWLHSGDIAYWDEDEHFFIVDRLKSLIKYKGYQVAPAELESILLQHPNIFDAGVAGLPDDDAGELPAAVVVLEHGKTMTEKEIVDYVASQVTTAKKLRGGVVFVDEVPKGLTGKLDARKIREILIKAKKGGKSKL

For `CCCCC(CC)COC(=O)/C=C/c1ccc(OC)cc1` (centres undefined), the Potency entry in assay [1], in assay [2], in assay [3] and in assay [4] was “inactive” throughout.

Take `COc1ccccc1N1CCN(CCCCNC(=O)c2ccc(-c3ccc(C(C)=O)cc3)cc2)CC1`: the Potency entry in assay [3] was “inactive”.

In the case of `CN1CCC[C@@H]1CCO[C@](C)(c1ccccc1)c1ccc(Cl)cc1`, in assay [3], the Potency result was “inactive”.

Take `CN(Cc1ccc(C(C)(C)C)cc1)Cc1cccc2ccccc12`: the Potency entry in assay [1], in assay [3] and in assay [4] was “inactive” throughout.

The record behind these values is PubChem BioAssay (NCATS).
